Assay outcomes (PubChem BioAssay)
Only some compounds are listed: those with a hit (about 3.6% of all), similar ones and a draw of the others.
BoNT-F LC inh: BoNT/F light chain protease inhibitors, primary screen, biochemical, flow cytometry, MLPCN library; 360,000 tested, 0.22% active; Botulinum neurotoxin type F light chain protease (Clostridium botulinum); Multiplex microsphere protease cleavage assay; inhibition, % at 10 µM; in the data active = inhibition above about 35%, passing the limit was not always enough; inconclusive = no clear call, values can overlap the other calls
SARS 3CLpro inh: SARS-CoV 3CLpro protease inhibitors, primary screen, biochemical, quenched FRET | Replicase polyprotein 1ab (Severe acute respiratory syndrome coronavirus), P0C6X7 | 290,000 tested, 0.14% active | recombinant SARS-CoV 3CLpro, quenched FRET peptide cleavage | inhibition, % at 6 µM; in the data active = inhibition above about 12%
Anthrax LF prot: Bacillus anthracis LF protease inhibitors, primary screen, biochemical, multiplex microsphere, MLPCN library; Lethal factor (Bacillus anthracis), P15917; multiplex microsphere protease cleavage assay; inhibition, % at 10 µM; 360,000 tested, 0.12% active
Target sequence (P15917 whole entry, looked up): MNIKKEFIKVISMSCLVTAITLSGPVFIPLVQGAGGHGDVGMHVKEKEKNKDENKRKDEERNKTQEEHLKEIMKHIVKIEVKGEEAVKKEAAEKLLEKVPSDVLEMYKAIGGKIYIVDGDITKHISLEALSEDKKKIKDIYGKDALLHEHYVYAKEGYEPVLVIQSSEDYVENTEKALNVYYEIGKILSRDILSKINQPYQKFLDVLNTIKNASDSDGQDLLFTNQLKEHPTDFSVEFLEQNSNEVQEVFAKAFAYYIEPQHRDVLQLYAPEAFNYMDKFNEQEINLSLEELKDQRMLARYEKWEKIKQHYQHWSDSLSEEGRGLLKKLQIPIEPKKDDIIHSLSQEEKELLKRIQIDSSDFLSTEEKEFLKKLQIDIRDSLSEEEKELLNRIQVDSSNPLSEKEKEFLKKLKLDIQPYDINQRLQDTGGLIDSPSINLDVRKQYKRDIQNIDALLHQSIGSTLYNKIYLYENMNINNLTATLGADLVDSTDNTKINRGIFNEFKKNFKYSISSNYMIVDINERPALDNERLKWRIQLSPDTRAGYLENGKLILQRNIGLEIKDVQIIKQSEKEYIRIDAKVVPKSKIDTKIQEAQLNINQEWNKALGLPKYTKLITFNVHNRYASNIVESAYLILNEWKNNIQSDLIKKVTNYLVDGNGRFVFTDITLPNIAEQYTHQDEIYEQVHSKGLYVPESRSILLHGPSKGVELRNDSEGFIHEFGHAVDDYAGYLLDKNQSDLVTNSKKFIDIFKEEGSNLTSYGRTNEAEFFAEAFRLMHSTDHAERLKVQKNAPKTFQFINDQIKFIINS
Autofluor counter: compound fluorescence in toxin protease inhibitor counterscreen; fluorescence intensity (test concentration not listed); 360,000 tested, 3.1% active; AID 624483; compound autofluorescence counterscreen, microsphere flow cytometry; active compounds read high; in the data active = fluorescence intensity above about 16000; inconclusive = no clear call, values can overlap the other calls
BoNT-A LC inh2: BoNT/A light chain protease inhibitors, primary screen, biochemical, flow cytometry, MLPCN library | Botulinum neurotoxin type A light chain protease (Clostridium botulinum A str. ATCC 3502) | multiplex microsphere protease substrate cleavage | inhibition, % at 10 µM | 360,000 tested, 0.17% active
BJeLR lethal: MLPCN primary cell-based screen for lethality selective to Ras in HRASV12 cells; BJeLR (HRASV12) viability, CellTiter-Glo ATP luminescence, 48 h; inhibition, % (concentration not given with the values); 300,000 tested, 0.17% active; AID 1554, 2009; in the data active = inhibition above about 50%; inconclusive = no clear call, values can overlap the other calls
BoNT-A LC CP1: BoNT/A light chain protease inhibitors, confirmation, biochemical, flow cytometry, cherry pick 1. inhibition, % at 10 µM. AID 602139, 2011. shares compounds with BoNT-F LC inh. 720 tested, 3% active. multiplex microsphere protease assay; in the data active = inhibition above about 32%
BoNTF LC inh 1: BoNT/F light chain protease inhibitors, confirmation, biochemical, flow cytometry, cherry pick 1; multiplex microsphere protease cleavage assay; AID 602140, 2011; shares compounds with BoNT-F LC inh; inhibition, % at 10 µM; 720 tested, under 10 active; call rule not given here
Anthrax LF CP1: Bacillus anthracis LF protease inhibitors, confirmation, biochemical, multiplex microsphere, cherry pick 1 | shares compounds with BoNT-F LC inh | multiplex microsphere protease cleavage assay | inhibition, % at 10 µM | 720 tested, under 10 active | AID 602142, 2011; call rule not given here
BoNT-A LC CP2: BoNT/A light chain protease inhibitors, confirmation, biochemical, flow cytometry, cherry pick 2; shares compounds with BoNT-A LC inh2; multiplex microsphere protease cleavage assay; inhibition, % at 10 µM; 150 tested, 10% active; in the data active = inhibition above about 24%
Anthrax LF CP2: Bacillus anthracis LF protease inhibitors, confirmation, biochemical, multiplex microsphere; shares compounds with BoNT-A LC inh2; multiplex microsphere protease cleavage assay; inhibition, % at 10 µM; 150 tested, 7% active; in the data active = inhibition above about 25%
BoNT-F LC CP2: BoNT/F light chain protease inhibitors, confirmation, biochemical, flow cytometry, cherry pick 2; multiplex microsphere protease cleavage assay; shares compounds with BoNT-A LC inh2; 150 tested, 7% active; inhibition, % at 10 µM; in the data active = inhibition above about 25%
A number is an active result; - = inactive; ? = inconclusive; . = no result shown. Rule as the data show it, unless noted: active = inhibition above about 30%; inconclusive = no clear call, values can overlap the other calls; inactive = below that.

SMILES	BoNT-F LC inh	SARS 3CLpro inh	Anthrax LF prot	Autofluor counter	BoNT-A LC inh2	BJeLR lethal	BoNT-A LC CP2	Anthrax LF CP2	BoNT-F LC CP2	others
O=c1c(/C=C(\O)c2ccc(F)cc2)nc2ccccc2n1-c1ccccc1	194	-	32	-	46	-	.	.	.	BoNT-A LC CP1=-;BoNTF LC inh 1=-;Anthrax LF CP1=-
CS(=O)(=O)N1N=C(c2ccccc2)CC1c1ccc2c(c1)OCO2 (stereo not given)	-	-	-	19512	70	-	.	.	.	BoNT-A LC CP1=50;Anthrax LF CP1=-
COc1cc(/C=C2\C(=O)N(c3cccc(C(=O)O)c3)N=C2C)ccc1OCc1ccccc1	-	.	-	-	-	.	.	.	.
CN(C)CCNC(=O)c1cccc2nc3c(ccc4ccccc43)nc12	-	.	42	-	44	.	-	-	-
CCOc1ccc(OCCOCCNCCOC)cc1	41	-	-	-	-	-	.	.	.	BoNT-A LC CP1=-;BoNTF LC inh 1=-;Anthrax LF CP1=-
CCOC(=O)C1(C)CCN1C(=O)c1ccc(OC)c(OC)c1 (stereo not given)	-	.	-	-	-	.	.	.	.
CCOc1ccc(NC(=O)CSc2nnc(Cc3csc(C)n3)o2)cc1	-	-	-	-	-	-	.	.	.
CCc1ccc(NC(=S)N2CCCCCCC2)cc1	-	-	-	-	-	-	.	.	.
O=[N+]([O-])c1ccc(N2N=C(c3ccco3)CC2c2ccccc2)cc1 (stereo not given)	-	-	-	-	32	-	.	.	.	BoNT-A LC CP1=-;BoNTF LC inh 1=-;Anthrax LF CP1=-
Cc1[nH]c2ccccc2c1C(=O)COC(=O)c1ccccc1O	-	.	-	-	-	.	-	-	-
Cc1ccccc1-c1cc2c(c3c1ccn3C)C1CCC2C1 (stereo not given)	-	.	-	-	-	.	-	-	-
COc1ccc(C#Cc2ccc(C3=CC(=O)CC(C)(C)C3=O)cc2)cc1	-	.	30	-	-	.	-	-	-
COc1ccc(-c2ncc3ccccn23)cc1	-	-	-	-	-	-	.	.	.	BoNT-A LC CP1=-;BoNTF LC inh 1=-;Anthrax LF CP1=-
COC(=O)CN1C(=O)C2(OCCCO2)c2ccccc21	-	-	-	-	-	-	.	.	.
COc1ccc(-c2cc3c(c4c2ccn4C)C2CCC3C2)cc1F (stereo not given)	-	.	-	-	-	.	-	-	-
CC(=O)c1ccc(OCCNS(=O)(=O)c2ccc(-n3cnnn3)cc2)cc1	-	-	-	-	-	-	.	.	.
COC(=O)c1c(C(=O)OC)c2c(-c3ccccc3)cc3cccc1n32	-	.	37	-	37	.	-	-	-
O=C(Nc1ccc(F)cc1F)Nc1ccc(F)cc1F	-	-	-	-	-	-	.	.	.
O=C(Nc1nc2c(s1)CN(Cc1ccccc1)CC2)c1cccc(S(=O)(=O)N2CCc3ccccc32)c1	-	-	30	-	-	-	.	.	.	BoNT-A LC CP1=-;BoNTF LC inh 1=-;Anthrax LF CP1=-
CCOc1c(Br)cc(C(N)=O)cc1OCc1ccccc1	36	-	-	-	-	-	.	.	.	BoNT-A LC CP1=-;BoNTF LC inh 1=-;Anthrax LF CP1=-
Cc1cccc2c1c1ccc3c(c1n2C)C(=O)C=CC3=O	-	-	-	-	-	.	.	.	.
CC12CCC(=O)N1C(C(=O)NNC(=O)COc1cccc(C(F)(F)F)c1)CS2 (stereo not given)	-	.	-	?	-	-	.	.	.
COc1ccc(C(CNC(=O)C(CCSC)NC(=O)c2ccccc2Cl)N2CCCC2)cc1 (stereo not given)	43	.	-	-	-	.	-	-	-
COC(=O)C1C2C=CC3(CN(Cc4ccco4)C(=O)C13)O2 (stereo not given)	-	-	-	-	-	-	.	.	.
Cc1ccc(C(=O)C[n+]2cccc3cc(C)ccc32)cc1	-	-	-	-	-	-	.	.	.
SMILES	BoNT-F LC inh	SARS 3CLpro inh	Anthrax LF prot	Autofluor counter	BoNT-A LC inh2	BJeLR lethal	BoNT-A LC CP2	Anthrax LF CP2	BoNT-F LC CP2	others
COc1ccc(-c2nc3c(Cl)cc(C(F)(F)F)cn3c2Cc2ccsc2)cc1OC	-	.	-	-	-	.	-	-	-
Cn1ccc2c(-c3ccc(C(F)(F)F)cc3)cc3c(c21)C1CCC3C1 (stereo not given)	-	.	-	-	-	.	-	-	-
CCCOC(=O)CCCCCCCCC(O)CN1CCCCC1 (stereo not given)	-	-	-	-	-	-	.	.	.
Cn1c(=O)c(/C=C/c2ccccc2)nc2ccccc21	-	-	-	-	49	-	.	.	.	BoNT-A LC CP1=40;BoNTF LC inh 1=-;Anthrax LF CP1=-
Cn1c(SCc2ccccn2)nnc1-c1ccccc1	-	-	-	-	-	-	.	.	.
CC1Sc2ccc(S(=O)(=O)CCC(=O)N3CCN(c4ccccc4F)CC3)cc2NC1=O (stereo not given)	-	-	-	-	-	-	.	.	.
O=C(CCN1C(=O)/C(=C/c2ccccc2)SC1=S)NCCCN1CCOCC1	-	-	-	-	-	-	.	.	.
COc1cc(-c2ncc3ccccn23)cc(OC)c1OC	-	-	-	-	-	-	.	.	.	BoNT-A LC CP1=-;BoNTF LC inh 1=-;Anthrax LF CP1=-
COc1ccc(CCN2CC(C(=O)NCCc3ncccc3C)CCC2=O)cc1 (stereo not given)	-	.	-	-	-	.	.	.	.
O=C(NCCN1CCOCC1)c1cc(-c2ccc(Br)cc2)on1	-	-	-	-	-	-	.	.	.
Cn1ccc2c(-c3ccc(CO)cc3)cc3c(c21)C1CCC3C1 (stereo not given)	-	.	-	-	-	.	-	-	-
O=C(COC(=O)CNS(=O)(=O)c1c(F)cccc1F)NC(=O)NC1CCCCC1	-	.	-	-	-	.	.	.	.
